Measurements: PubChem BioAssay (NCATS)
Results filed as inconclusive are left out. Activity calls are given as the source filed them. Unless noted, the call rests on the fitted dose curve; in most records, active means well fitted curve in the direction sought with a large enough effect; inconclusive means small, poorly fitted or top-dose-only effect, or another doubt; inactive means no such curve, though single readings can be large; an effect the other way counts as inactive or inconclusive.

What was measured:
[1] = qHTS assay for small molecule disruptors of the mitochondrial membrane potential - 1 hr assay (AID 651754; calls by dose curve; further: on the % scale 0 is the no-effect control and ±100 the full control effect; nearly all actives have a fitted effect of over 35% in size)
In short: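 HepG2, 2,000 cells/well, overnight attachment; cpd or DMSO 1 hr, 37C/5% CO2; Mito-MPS dye 30 min, 37C; fluorescence monomer (490/535) and aggregate (540/590).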

[2] = qHTS assay for small molecule disruptors of the mitochondrial membrane potential - 5 hr assay (AID 651755; calls by dose curve; further: on the % scale 0 is the no-effect control and ±100 the full control effect; nearly all actives have a fitted effect of over 40% in size)
In short: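 HepG2 cells (2,000/well), attached overnight, exposed to compound 5 hr at 37C, then Mito-MPS dye 30 min. Fluorescence read for monomers (490/535 nm) and aggregates (540/590 nm).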

[3] = biological target: Tumor necrosis factor (Homo sapiens) (UniProt P01375); experiment: qHTS assay to identify small molecules that stimulate Tumor Necrosis Factor-alpha (TNF-alpha) secretion (AID 651757; active means well fitted curve in the direction sought with a large enough effect in the signal ratio; the % refers to the signal ratio; further: 0% is about no effect)
Sequence of Tumor necrosis factor (Homo sapiens) (P01375 whole entry, looked up): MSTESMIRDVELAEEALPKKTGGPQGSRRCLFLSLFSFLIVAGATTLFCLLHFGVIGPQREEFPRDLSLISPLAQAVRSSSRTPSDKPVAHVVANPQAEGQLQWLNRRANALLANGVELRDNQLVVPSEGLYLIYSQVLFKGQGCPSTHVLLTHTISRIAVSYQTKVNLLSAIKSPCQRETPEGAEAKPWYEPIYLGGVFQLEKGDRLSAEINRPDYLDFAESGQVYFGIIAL
In short: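 Read-out is HTRF, a TR-FRET sandwich of cryptate- and XL665-labeled anti-TNF-alpha antibodies detecting cytokine secreted by THP-1 cells. Cells had been incubated with test compounds at 37 C for 17 hrs beforehand.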

[4] = qHTS assay to identify small molecules that stimulate interleukin-8 (IL-8) secretion (AID 651758; active means well fitted activation curve with a large enough effect in the signal ratio; the % refers to the signal ratio; further: 0% is about no effect)
In short: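 THP-1 cells (2000/well) exposed to compound 16 h at 37 C; secreted IL-8 then detected by HTRF with cryptate- and XL665-labelled anti-IL-8 antibody pair after 1-3 h at room temperature.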

[5] = qHTS assay for environmental chemicals that activate the Aryl hydrocarbon Receptor (AhR) signaling pathway (AID 651777); settings: 1A2-DRE human hepatoma cells, luciferase, 24 h; activation: stronger effect = higher value; further: % of control where 0% means no effect; nearly all actives have a fitted effect of over 15% in size
In short: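 Quantitative HTS in stably transfected human liver-derived cells whose luciferase gene sits downstream of the CYP1A2 promoter and dioxin response element. After 24 hr exposure at 37 C, One-Glo luminescence was measured.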

[6] = biological target: Peroxisome proliferator-activated receptor alpha (Homo sapiens) (UniProt Q07869); experiment: qHTS assay for small molecule agonists of the peroxisome proliferator-activated receptor alpha (PPARalpha) signaling pathway (AID 651778); settings: PathHunter PPARalpha complementation, chemiluminescence, 6 h; stronger effect = higher value; further: % of control where 0% means no effect
Sequence of Peroxisome proliferator-activated receptor alpha (Homo sapiens) (Q07869 whole entry, looked up, the tested form may be a part): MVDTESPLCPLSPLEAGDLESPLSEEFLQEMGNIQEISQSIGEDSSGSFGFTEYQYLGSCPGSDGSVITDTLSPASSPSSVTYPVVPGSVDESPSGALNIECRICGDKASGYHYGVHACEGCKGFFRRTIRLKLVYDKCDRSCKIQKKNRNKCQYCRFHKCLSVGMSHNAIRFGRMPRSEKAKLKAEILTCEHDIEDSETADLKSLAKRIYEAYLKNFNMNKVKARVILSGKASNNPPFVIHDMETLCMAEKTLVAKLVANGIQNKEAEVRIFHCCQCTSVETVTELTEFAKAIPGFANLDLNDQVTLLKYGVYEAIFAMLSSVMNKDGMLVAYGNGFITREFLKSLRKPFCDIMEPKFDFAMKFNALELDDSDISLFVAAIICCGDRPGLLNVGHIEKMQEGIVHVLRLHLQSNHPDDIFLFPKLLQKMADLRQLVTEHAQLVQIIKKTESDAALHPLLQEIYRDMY
In short: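 Enzyme-fragment complementation assay in which ligand-bound PPARalpha translocates and forms an active enzyme that generates chemiluminescence. Cells were plated overnight, exposed to compound for 6 hr at 37 C, and then given detection reagent for 60 min at room temperature.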

[7] = biological target: Nuclear receptor ROR-gamma (Homo sapiens) (UniProt P51449); experiment: qHTS assay for small molecule antagonists of the retinoid-related orphan receptor gamma (ROR-gamma) signaling pathway (AID 651802);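 further: luciferase reporter luminescence driven by ROR response element; series mostly up to about 92 µM; on the % scale 0 is the no-effect control and ±100 the full control effect; nearly all actives have a fitted effect of over 60% in size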
Sequence of Nuclear receptor ROR-gamma (Homo sapiens) (P51449 whole entry, looked up): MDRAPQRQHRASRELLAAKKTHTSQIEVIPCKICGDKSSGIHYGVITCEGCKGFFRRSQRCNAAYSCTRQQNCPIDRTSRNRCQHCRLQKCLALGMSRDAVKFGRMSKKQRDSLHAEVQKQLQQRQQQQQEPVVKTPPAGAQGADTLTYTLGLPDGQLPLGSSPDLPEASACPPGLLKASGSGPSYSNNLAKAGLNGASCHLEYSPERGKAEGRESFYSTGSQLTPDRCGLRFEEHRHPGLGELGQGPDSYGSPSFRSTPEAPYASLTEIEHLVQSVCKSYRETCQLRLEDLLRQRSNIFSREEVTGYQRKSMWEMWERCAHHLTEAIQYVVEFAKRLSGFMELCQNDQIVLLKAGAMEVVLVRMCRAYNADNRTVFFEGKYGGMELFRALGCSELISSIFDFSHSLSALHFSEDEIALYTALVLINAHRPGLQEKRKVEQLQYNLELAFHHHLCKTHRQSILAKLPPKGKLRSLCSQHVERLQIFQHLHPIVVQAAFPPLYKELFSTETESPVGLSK
In short: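 CHO, TET-inducible ROR + RORE-LUC reporter, 1536-well qHTS. Compound pinned, doxycycline added, 16hr 37C/5% CO2. ONE-Glo, 30 min RT, luminescence; signal drop scored as antagonism.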

[8] = qHTS assay for small molecule agonists of the antioxidant response element (ARE) signaling pathway measured by Nrf2-dependant transcriptional activity (AID 720636; active means well fitted curve in the direction sought with a large enough effect in the repeat runs; an effect the other way counts as inactive or inconclusive; further: % of control where 0% means no effect)
In short: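 Quantitative HTS format in HepG2 cells stably expressing an ARE-luciferase reporter; 16 hr compound treatment at 37 C, luciferase signal detected with ONE-Glo.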

[9] = qHTS assay for small molecule antagonists of the retinoid-related orphan receptor gamma (ROR-gamma) signaling pathway - cell viability counter screen (AID 720652; active means well fitted curve in the direction sought with a large enough effect in the repeat runs; an effect the other way counts as inactive or inconclusive;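 further: series mostly up to about 92 µM; compound exposure lasted 16 hr before ATP read; on the % scale 0 is the no-effect control and ±100 the full control effect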)
In short: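 Luminescence from CellTiter-Glo after 30 min at room temperature reported cellular ATP as the cytotoxicity measure. Cells were the CHO reporter line with doxycycline-induced ROR-gamma expression, exposed to compound for 16 hr at 37 C.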

[10] = qHTS assay for small molecule agonists of the antioxidant response element (ARE) signaling pathway measured by Nrf2-dependant transcriptional activity - cell viability counter screen (AID 720653; active means well fitted curve in the direction sought with a large enough effect in the repeat runs; an effect the other way counts as inactive or inconclusive; further: on the % scale 0 is the no-effect control and ±100 the full control effect); settings: ARE-bla HepG2 viability, CellTiter-Glo ATP luminescence, 16 h; stronger effect = lower value
In short: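 ARE-bla HepG2 cells treated with compounds for 16 h at 37C; this counter screen measures viability as intracellular ATP by CellTiter-Glo luminescence after 30 min at room temperature.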

[11] = qHTS assay for cell viability of HEK293 cells (AID 743288); settings: ATP luminescence (CellTiter-Glo), 18 h, stronger effect = lower value; further: on the % scale 0 is the no-effect control and ±100 the full control effect; nearly all actives have a fitted effect of over 50% in size
In short: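 HEK293 parental, 2,000 cells/well; ≥5 h pre-incubation 37 C; pintool compound addition; 18 h, 37 C; CellTiter-Glo 30 min RT; luminescence read.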

[12] = qHTS assay for cell viability of the p53RE-bla HCT-116 cell line (AID 743292); further: on the % scale 0 is the no-effect control and ±100 the full control effect; nearly all actives have a fitted effect of over 55% in size
In short: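 Viability of compound-treated p53RE-bla HCT-116 cells is taken from ATP-dependent luciferase luminescence. Treatment lasts 16 h at 37 C after a 5 h settling period; detection follows 30 min at room temperature.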

[13] = biological target: Nuclear receptor subfamily 1 group I member 2 (Rattus norvegicus) (UniProt Q9R1A7); experiment: qHTS assay for small molecule activators of the rat pregnane X receptor (rPXR) signaling pathway (AID 651751; call rule not given here; further: 0% is about no effect); settings: rPXR reporter cells, luciferase (One-Glo), 24 h
Sequence of Nuclear receptor subfamily 1 group I member 2 (Rattus norvegicus) (Q9R1A7 whole entry, looked up): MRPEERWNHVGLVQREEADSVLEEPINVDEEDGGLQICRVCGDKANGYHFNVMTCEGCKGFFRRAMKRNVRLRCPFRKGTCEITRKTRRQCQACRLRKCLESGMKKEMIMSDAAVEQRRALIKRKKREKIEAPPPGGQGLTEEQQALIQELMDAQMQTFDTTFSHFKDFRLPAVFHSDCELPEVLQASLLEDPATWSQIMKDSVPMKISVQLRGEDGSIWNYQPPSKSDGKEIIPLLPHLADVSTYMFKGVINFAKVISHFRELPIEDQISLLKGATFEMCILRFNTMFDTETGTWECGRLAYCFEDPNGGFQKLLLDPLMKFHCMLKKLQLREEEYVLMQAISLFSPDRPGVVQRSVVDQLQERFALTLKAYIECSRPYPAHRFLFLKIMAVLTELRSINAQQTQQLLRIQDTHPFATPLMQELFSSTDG

[14] = qHTS assay for small molecule activators of the human pregnane X receptor (PXR) signaling pathway (AID 720659; call rule not given here; further: 0% is about no effect)

Cc1cccc(C(=O)O)c1[N+](=O)[O-]
inactive: Potency [1] | Potency [2] | Potency [3] | Potency [4] | activation [5] 1.97% | max response [6] -1.91% | Potency [7] | outcome [8] | Potency [9] | max response [10] 5.5% | max response [11] -1.21% | Potency [12] | max response [13] -0.47% | outcome [14]

Nc1cc(S(=O)(=O)O)ccc1O
inactive: Potency [1] | Potency [2] | Potency [3] | Potency [4] | activation [5] -0.613% | max response [6] -7.35% | Potency [7] | outcome [8] | Potency [9] | max response [10] 3.72% | max response [11] -1.98% | Potency [12] | max response [13] 3.88% | outcome [14]

C=C(C)C(=O)OCCCCCCCCCC
inactive: Potency [1] | Potency [2] | Potency [3] | Potency [4] | activation [5] -0.81% | max response [6] -0.186% | Potency [7] | outcome [8] | Potency [9] | max response [10] -0.733% | max response [11] -5.31% | Potency [12] | max response [13] 3.26% | outcome [14]

O=C(O)CCSSCCC(=O)O
inactive: Potency [1] | Potency [2] | Potency [3] | Potency [4] | activation [5] -0.395% | max response [6] -1.98% | Potency [7] | outcome [8] | Potency [9] | max response [10] 0.366% | max response [11] -9.15% | Potency [12] | max response [13] -1.84% | outcome [14]

ICCc1ccccc1
inactive: Potency [1] | Potency [2] | Potency [3] | Potency [4] | activation [5] 3.65% | max response [6] -1.29% | Potency [7] | outcome [8] | Potency [9] | max response [10] 3.37% | max response [11] -14.1% | Potency [12] | max response [13] -1.67% | outcome [14]

CC(C)=CCl
inactive: Potency [1] | Potency [2] | Potency [3] | Potency [4] | activation [5] 2.36% | max response [6] 0.634% | Potency [7] | outcome [8] | Potency [9] | max response [10] 14.9% | max response [11] -6.69% | max response [13] 3.22% | outcome [14]

OC/C(Br)=C(\Br)CO
inactive: Potency [1] | Potency [2] | Potency [3] | Potency [4] | activation [5] -1.6% | max response [6] -6.37% | Potency [7] | outcome [8] | Potency [9] | max response [10] 1.49% | max response [11] 0.0424% | Potency [12] | max response [13] 0.247% | outcome [14]

Nc1cccc([N+](=O)[O-])c1
inactive: Potency [1] | Potency [2] | Potency [3] | Potency [4] | activation [5] 0.683% | max response [6] -2.36% | Potency [7] | outcome [8] | Potency [9] | max response [10] 11.8% | max response [11] -2.77% | Potency [12] | max response [13] -4.93% | outcome [14]

C=Cc1ccccn1
inactive: Potency [1] | Potency [2] | Potency [3] | Potency [4] | activation [5] 0.147% | max response [6] 0.108% | Potency [7] | outcome [8] | Potency [9] | max response [10] -6.91% | max response [11] 3.38% | Potency [12] | max response [13] 2.42% | outcome [14]

CC(C)(C)OC=O
inactive: Potency [1] | Potency [2] | Potency [3] | Potency [4] | activation [5] -1.07% | max response [6] -0.442% | Potency [7] | outcome [8] | Potency [9] | max response [10] 9.86% | max response [11] 5.3% | Potency [12] | max response [13] 3.48% | outcome [14]

CCOc1ccccc1N
inactive: Potency [1] | Potency [2] | Potency [3] | Potency [4] | activation [5] -0.265% | max response [6] -0.0098% | Potency [7] | outcome [8] | Potency [9] | max response [10] 12.7% | max response [11] 0.362% | Potency [12] | max response [13] 2.86% | outcome [14]

Cc1cc(C)cc([N+](=O)[O-])c1
inactive: Potency [1] | Potency [2] | Potency [3] | Potency [4] | activation [5] 0.689% | max response [6] -0.421% | Potency [7] | outcome [8] | Potency [9] | max response [10] -11.8% | max response [11] 1.12% | Potency [12] | max response [13] 1.37% | outcome [14]

O=C(O)c1ccc(Cl)c(Cl)c1
inactive: Potency [1] | Potency [2] | Potency [3] | Potency [4] | activation [5] 1.84% | max response [6] -5.43% | Potency [7] | outcome [8] | Potency [9] | max response [10] -1.66% | max response [11] 1.65% | Potency [12] | max response [13] -0.362% | outcome [14]

OC1CCCC1
inactive: Potency [1] | Potency [2] | Potency [3] | Potency [4] | activation [5] -0.947% | max response [6] 1.11% | Potency [7] | outcome [8] | Potency [9] | max response [10] -3.18% | max response [11] 3.74% | Potency [12] | max response [13] -2.46% | outcome [14]

O=C1CCCCC1
inactive: Potency [1] | Potency [2] | Potency [3] | Potency [4] | activation [5] -0.681% | max response [6] -2.26% | Potency [7] | outcome [8] | Potency [9] | max response [10] 5.45% | max response [11] -3.35% | Potency [12] | max response [13] 2.79% | outcome [14]
